Records with an inconclusive call do not appear. Calls of active or inactive are those of the source. The call rests on the fitted dose curve; in most records, active means well fitted activation curve with a large enough effect in the main read-out, with a control signal flat (not every such curve was filed as active); inconclusive means small, poorly fitted or top-dose-only effect, or effect the other way, or a change in a side signal; inactive means flat fitted curve, though single readings scatter.
target: 3',5'-cyclic-AMP phosphodiesterase 4B (Homo sapiens) (UniProt Q07343); test: qHTS Assay for Inhibitors of PDE-IV (AID 607); conditions: HEK293 ACTOne CNG channel cells, membrane potential fluorescence; series mostly up to 22.9 µM
Summary of the method: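 Cell-based read-out of cAMP via a modified cyclic nucleotide-gated channel and membrane potential dye (535/590 nm) in HEK293 cells expressing PDE4 endogenously. Compounds tested up to 22.9 uM final; 100 uM RO 20-1724 reference.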

3',5'-cyclic-AMP phosphodiesterase 4B (Homo sapiens), sequence (Q07343 whole entry, looked up): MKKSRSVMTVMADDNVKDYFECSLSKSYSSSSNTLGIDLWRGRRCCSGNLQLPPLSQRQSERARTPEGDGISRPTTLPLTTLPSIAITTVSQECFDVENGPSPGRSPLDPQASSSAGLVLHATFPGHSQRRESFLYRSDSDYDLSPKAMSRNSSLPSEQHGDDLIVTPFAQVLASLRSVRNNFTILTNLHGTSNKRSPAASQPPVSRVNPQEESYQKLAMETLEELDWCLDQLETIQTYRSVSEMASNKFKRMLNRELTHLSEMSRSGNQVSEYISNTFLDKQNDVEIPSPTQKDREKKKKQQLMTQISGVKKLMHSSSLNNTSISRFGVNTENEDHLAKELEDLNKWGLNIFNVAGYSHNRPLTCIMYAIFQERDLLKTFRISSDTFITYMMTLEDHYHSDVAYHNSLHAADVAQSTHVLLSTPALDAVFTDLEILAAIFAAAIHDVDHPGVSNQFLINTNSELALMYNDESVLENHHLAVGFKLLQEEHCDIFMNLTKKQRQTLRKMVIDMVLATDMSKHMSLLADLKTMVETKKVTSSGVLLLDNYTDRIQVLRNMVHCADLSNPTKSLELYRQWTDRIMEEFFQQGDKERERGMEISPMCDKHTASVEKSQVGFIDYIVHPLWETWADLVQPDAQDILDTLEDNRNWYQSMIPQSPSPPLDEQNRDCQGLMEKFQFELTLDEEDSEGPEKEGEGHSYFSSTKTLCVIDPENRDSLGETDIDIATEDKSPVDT

Row | Compound | outcome
1 | CCn1cc(C(=O)O)c(=O)c2cc(F)c(N3CCNCC3)nc21 | inactive
2 | COc1cc2ncnc(Nc3cccc(Cl)c3)c2cc1OC | inactive
3 | Cc1ncc([N+](=O)[O-])n1CCO | inactive
4 | NC(=O)c1cccc(N)c1 | inactive
5 | CC1=CC(=O)c2ccccc2C1=O | inactive
6 | Cc1noc(NS(=O)(=O)c2ccc(N)cc2)c1C | inactive
7 | N[C@@H](Cc1ccc(O)c(O)c1)C(=O)O | inactive
8 | O=C(O)c1cccnc1 | inactive
9 | CCOC(=O)c1ccc(OC(=O)CCCCCN=C(N)N)cc1 | inactive
10 | COc1ccc2c(c1)c(CC(=O)OCC(=O)O)c(C)n2C(=O)c1ccc(Cl)cc1 | inactive
11 | CCCOc1ccc(C(=O)OCCN(CC)CC)cc1N | inactive
12 | Nc1[nH]c(=O)ncc1F | inactive
13 | Cc1cc(NS(=O)(=O)c2ccc(N)cc2)no1 | inactive
14 | Cc1nnc(NS(=O)(=O)c2ccc(N)cc2)s1 | inactive
15 | NC(N)=NC(N)=NCCc1ccccc1 | inactive
16 | CNNCc1ccc(C(=O)NC(C)C)cc1 | inactive
17 | CC1=NN(c2ccccc2)C(=O)C1 | inactive
18 | COc1ccc2cc3[n+](cc2c1OC)CCc1cc2c(cc1-3)OCO2 | inactive
19 | COC(=O)Nc1nc2ccc(C(=O)c3ccccc3)cc2[nH]1 | inactive
20 | OCc1ccc(-c2nn(Cc3ccccc3)c3ccccc23)o1 | inactive
21 | COC(=O)Nc1nc2ccc(Sc3ccccc3)cc2[nH]1 | inactive
22 | COc1ncnc(NS(=O)(=O)c2ccc(N)cc2)c1OC | inactive
23 | N=C(N)c1ccc(OCCCCCOc2ccc(C(=N)N)cc2)cc1 | inactive
24 | COc1cnc(NS(=O)(=O)c2ccc(N)cc2)nc1 | inactive

— PubChem BioAssay (NCATS)
